Test [1] relates to Klebsiella pneumoniae. The settings on record: Concentration 32 ug.mL-1;; ASSAY_TEST Inhibition of Bacterial Growth; detection method Absorption (OD600); MEDIA CAMHB; plate type 384well; NBS; CORNING #3640; time 18 hr.
For test [2], the system named is Candida albicans. The settings on record: Concentration 32 ug.mL-1; ASSAY_TEST Inhibition of Fungal Growth; detection method Absorption (OD530).
Test [3] has as its system Cryptococcus neoformans. The settings on record: Concentration 32 ug.mL-1; ASSAY_TEST Inhibition of Fungal Growth; detection method Resazurin; Absorption (OD600-OD570); plate type 384well; NBS; CORNING #3640.

The values that follow come from ChEMBL document CHEMBL4513146, “CO-ADD screening of Karazin Kharkiv National University (Ukraine) compounds”.

Measured potencies and affinities stand elsewhere.

Regarding `CCc1ccccc1NC(=O)Cn1nc2cc(C)nc(Nc3ccc(F)c(C)c3)n2c1=O`, the Inhibition in test [1] is given as 11.82%; in test [2], 5.42%; in test [3], -2.36%.
On the same counts, the results for `COc1cccc(-n2ccn3c(SCc4cccc(C)c4)nnc3c2=O)c1` are 11.77%, 3.62% and -12.18%.
The matching figures for `CCc1ccccc1NC(=O)Cn1nc2c(SCc3ccc(Cl)cc3)nccn2c1=O`: 13.77%, 2.88% and -20.04%.
On the same counts, the results for `COC(=O)c1ccc(NC(=O)Cn2nc3c4sc(N5CCCC5)nc4ncn3c2=O)cc1` are -7.74%, 1.38% and -4.89%.
With `CCOC(=O)c1ccc(NC(=O)Cn2nc3ccc(S(=O)(=O)C(C)(C)C)nn3c2=O)cc1`, the Inhibition in test [1] is 4.44%; in test [2], 15.58%; in test [3], -19.66%.
`CCOC(=O)c1ccccc1NC(=O)CSc1nnc2ccc(C(=O)Nc3cccc(F)c3)cn12`: the figures for the Inhibition in test [1], in test [2] and in test [3] were 3.32%, 0.61% and -6.96%, respectively.
On the same counts, the results for `Cc1cc(C)cc(N(Cc2ccc(Cl)cc2)S(=O)(=O)c2cccn3c(C)nnc23)c1` are 4.19%, 0.27% and -8.23%.
The matching figures for `CCCc1nnc2c(=O)n(CC(=O)Nc3ccc(Cl)c(Cl)c3)c3ccccc3n12`: 5.7%, 0.11% and -14.21%.
The matching figures for `CCOc1ccc(NC(=O)Cn2nc3ccc(-c4ccc(C)c(C)c4)nn3c2=O)cc1`: 4.27%, 1.39% and -10.52%.
On to `CCCCOc1ccc(-c2cc3c4nnc(SCC(=O)Nc5cc(F)ccc5C)n4ccn3n2)cc1`, for which the results for the Inhibition in test [1], in test [2] and in test [3] were -4.04%, 9.93% and -31.79%, respectively.
Take `Cc1cc(C)cc(N(Cc2ccc(F)cc2)S(=O)(=O)c2cccn3c(C)nnc23)c1`: the results for the Inhibition in test [1], in test [2] and in test [3] were -0.28%, 0.42% and -5.4%, respectively.
On the same counts, the results for `COc1cccc(-n2ccn3c(SCC(=O)c4c[nH]c5ccccc45)nnc3c2=O)c1` are 10.78%, 4.57% and -9.55%.
With `COc1ccc(NC(=O)Cn2nc3ccc(-c4ccc(C)c(C)c4)nn3c2=O)cc1OC`, the Inhibition is 6.13% in test [1], 32.8% in test [2] and -43% in test [3].
For the compound `COc1cccc(NC(=O)Cn2nc3ccc(-c4ccc(C)c(C)c4)nn3c2=O)c1`, the Inhibition in test [1] is -6.86%; in test [2] it was 8.09%; in test [3], -10.05%.
The matching figures for `CCC(C)NC(=O)c1ccc2c(=O)n(CCC(C)C)c3nn(CC#N)c(=O)n3c2c1` (stereo unspecified): 14.77%, 0.65% and -22.02%.
On the same counts, the results for `O=C(CSc1nnc2c(=O)n(-c3ccc(Br)cc3)ccn12)c1ccc(F)cc1` are 7.31%, 5.26% and -8.48%.
The matching figures for `O=C(CCc1nnc2ccc(-c3ccc(Cl)cc3)nn12)NCc1ccc(F)cc1Cl`: 20.9%, 0.76% and -15.23%.
On to `Cc1cc2nn(CC(=O)Nc3cc(F)ccc3F)c(=O)n2c(Nc2ccc(F)c(C)c2)n1`, for which the Inhibition is 12.97% in test [1], 1.83% in test [2] and -3.72% in test [3].
The matching figures for `CCc1nnc2c(S(=O)(=O)N(Cc3cccc(C)c3)c3ccc(C(C)C)cc3)cccn12`: 14.47%, 4.99% and -9.13%.
On the same counts, the results for `Cc1ccc(Nc2cc(C)n3c(=O)n(CCOc4ccc(F)cc4)nc3n2)cc1` are 19.26%, 2.38% and -10.19%.
As for `O=C(CSc1nc2ccccc2n2cnnc12)Nc1ccc2c(c1)OCO2`, the Inhibition in test [1] was 0.58%; in test [2], 2.55%; in test [3], -24.91%.
With `CSc1ccc(CNC(=O)Cn2nc3c(Oc4ccccc4)nccn3c2=O)cc1`, the figures for the Inhibition in test [1], in test [2] and in test [3] were 13.75%, 0.62% and -8.38%, respectively.
On the same counts, the results for `Cc1ccc(NC(=O)Cn2nc3c(SC4CCCCC4)nccn3c2=O)c(Br)c1` are 3.74%, 0.73% and -7.42%.
On the same counts, the results for `CSc1cccc(NC(=O)Cn2nc3ccc(-c4ccc(C)c(C)c4)nn3c2=O)c1` are -6.08%, 28.21% and -10.99%.
On the same counts, the results for `O=C(Cn1nc2ccc(SCc3ccc(Cl)cc3)nn2c1=O)NCc1ccc2c(c1)OCO2` are -1.27%, 13.27% and -15.83%.
Turning to `Cc1cccc(CN(c2cc(C)cc(C)c2)S(=O)(=O)c2cccn3c(C)nnc23)c1`, the Inhibition in test [1] was 4.64%; in test [2], 1.12%; in test [3] it was -10.57%.
The matching figures for `COc1ccc2[nH]cc(C(=O)CSc3nnc4c(=O)n(-c5ccc(C)c(C)c5)ccn34)c2c1`: 2.12%, 0.06% and -6.08%.
